In PubChem BioAssay (NCATS):
Records with an inconclusive call do not appear. Active and inactive are the calls of the source. Calls come from the whole dose curve; as a rule, active = well fitted inhibition curve with a large enough effect; inconclusive = small, poorly fitted or top-dose-only effect; inactive = flat fitted curve, though single readings scatter.

Key:
Assay in all cases: qHTS profiling for inhibitors of Plasmodium falciparum proliferation (AID 504749); note: nearly all actives have a fitted effect of over 60% in size
CP260 = conditions: P. falciparum in erythrocytes, SYBR Green DNA, 72 h; series mostly up to 12.8 µM
Procedure, shortened: (§1)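 SYBR Green fluorescence of parasite DNA, read after lysis and overnight dark incubation, measured growth over 72 h in erythrocyte culture at 0.3% parasitemia and 2.5% hematocrit. Data normalised to DMSO and 0.29 uM artemisinin, with plate-drift correction.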

CP262 = conditions: P. falciparum in erythrocytes, SYBR Green DNA, 72 h; series mostly up to 12.8 µM
Procedure, shortened: as §1

CP265 = conditions: P. falciparum in erythrocytes, SYBR Green DNA, 72 h; series mostly up to 12.8 µM
Procedure, shortened: as §1

CP266 = conditions: P. falciparum in erythrocytes, SYBR Green DNA, 72 h; series mostly up to 28.7 µM
Procedure, shortened: as §1

CP268 = conditions: P. falciparum in erythrocytes, SYBR Green DNA, 72 h; series mostly up to 12.8 µM
Procedure, shortened: as §1

CP269 = conditions: P. falciparum in erythrocytes, SYBR Green DNA, 72 h; series mostly up to 12.8 µM
Procedure, shortened: as §1

CP286 = conditions: P. falciparum in erythrocytes, SYBR Green DNA, 72 h; series mostly up to 12.8 µM
Procedure, shortened: as §1

CP291 = conditions: P. falciparum in erythrocytes, SYBR Green DNA, 72 h; series mostly up to 12.8 µM
Procedure, shortened: as §1

CP297 = conditions: P. falciparum in erythrocytes, SYBR Green DNA, 72 h; series mostly up to 12.8 µM
Procedure, shortened: as §1

CP305 = conditions: P. falciparum in erythrocytes, SYBR Green DNA, 72 h; series mostly up to 12.8 µM
Procedure, shortened: as §1

CP325 = conditions: P. falciparum in erythrocytes, SYBR Green DNA, 72 h; series mostly up to 12.8 µM
Procedure, shortened: as §1

CP329 = conditions: P. falciparum in erythrocytes, SYBR Green DNA, 72 h; series mostly up to 12.8 µM
Procedure, shortened: as §1

CP335 = conditions: P. falciparum in erythrocytes, SYBR Green DNA, 72 h; series mostly up to 12.8 µM
Procedure, shortened: as §1

DFO2036 = conditions: P. falciparum in erythrocytes, SYBR Green DNA, 72 h; series mostly up to 12.8 µM
Procedure, shortened: as §1

DIV14 = conditions: P. falciparum in erythrocytes, SYBR Green DNA, 72 h; series mostly up to 12.8 µM
Procedure, shortened: as §1

DIV17 = conditions: P. falciparum in erythrocytes, SYBR Green DNA, 72 h; series mostly up to 12.8 µM
Procedure, shortened: as §1

DIV30 = conditions: P. falciparum in erythrocytes, SYBR Green DNA, 72 h; series mostly up to 12.8 µM
Procedure, shortened: as §1

Dd2 = conditions: P. falciparum in erythrocytes, SYBR Green DNA, 72 h; series mostly up to 12.8 µM
Procedure, shortened: as §1

ECU = conditions: P. falciparum in erythrocytes, SYBR Green DNA, 72 h; series mostly up to 12.8 µM
Procedure, shortened: as §1

FAB9 = conditions: P. falciparum in erythrocytes, SYBR Green DNA, 72 h; series mostly up to 12.8 µM
Procedure, shortened: as §1

GB4 = conditions: P. falciparum in erythrocytes, SYBR Green DNA, 72 h; series mostly up to 12.8 µM
Procedure, shortened: as §1

HB3 = conditions: P. falciparum in erythrocytes, SYBR Green DNA, 72 h; series mostly up to 12.8 µM
Procedure, shortened: as §1

ICS = conditions: P. falciparum in erythrocytes, SYBR Green DNA, 72 h; series mostly up to 12.8 µM
Procedure, shortened: as §1

JCK = conditions: P. falciparum in erythrocytes, SYBR Green DNA, 72 h; series mostly up to 12.8 µM
Procedure, shortened: as §1

P93_24 = conditions: P. falciparum in erythrocytes, SYBR Green DNA, 72 h; series mostly up to 12.8 µM
Procedure, shortened: as §1

P94_40 = conditions: P. falciparum in erythrocytes, SYBR Green DNA, 72 h; series mostly up to 12.8 µM
Procedure, shortened: as §1

PAD = conditions: P. falciparum in erythrocytes, SYBR Green DNA, 72 h; series mostly up to 12.8 µM
Procedure, shortened: as §1

PC15 = conditions: P. falciparum in erythrocytes, SYBR Green DNA, 72 h; series mostly up to 12.8 µM
Procedure, shortened: as §1

PC26 = conditions: P. falciparum in erythrocytes, SYBR Green DNA, 72 h; series mostly up to 12.8 µM
Procedure, shortened: as §1

PC49 = conditions: P. falciparum in erythrocytes, SYBR Green DNA, 72 h; series mostly up to 12.8 µM
Procedure, shortened: as §1

SC27B = conditions: P. falciparum in erythrocytes, SYBR Green DNA, 72 h; series mostly up to 12.8 µM
Procedure, shortened: as §1

TAB109 = conditions: P. falciparum in erythrocytes, SYBR Green DNA, 72 h; series mostly up to 12.8 µM
Procedure, shortened: as §1

TAB113 = conditions: P. falciparum in erythrocytes, SYBR Green DNA, 72 h; series mostly up to 12.8 µM
Procedure, shortened: as §1

TAB165 = conditions: P. falciparum in erythrocytes, SYBR Green DNA, 72 h; series mostly up to 12.8 µM
Procedure, shortened: as §1

W2 = conditions: P. falciparum in erythrocytes, SYBR Green DNA, 72 h; series mostly up to 12.8 µM
Procedure, shortened: as §1

Measured: Potency

O=c1[nH]cnc2c1ncn2C1OC(CO)C(O)C1O (stereo not given)
inactive: CP260 | CP262 | CP265 | CP266 | CP268 | CP269 | CP286 | CP291 | CP297 | CP305 | CP325 | CP329 | CP335 | DFO2036 | DIV14 | DIV17 | DIV30 | Dd2 | ECU | FAB9 | GB4 | HB3 | ICS | JCK | P93_24 | P94_40 | PAD | PC15 | PC26 | PC49 | SC27B | TAB109 | TAB113 | TAB165 | W2
